This note sets out measurements from ChEMBL document CHEMBL1961873, “Compounds: GSK PKIS; Assays: Nanosyn kinase panel” (2012).

Broadly, the inhibition is the change of the read-out against control, counted positive when it falls.

Assay [1] concerns the target T1, 3-phosphoinositide-dependent protein kinase 1 (Homo sapiens) (UniProt O15530).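 Also: values are mean inhibition of PDK1.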
T1 sequence (whole entry): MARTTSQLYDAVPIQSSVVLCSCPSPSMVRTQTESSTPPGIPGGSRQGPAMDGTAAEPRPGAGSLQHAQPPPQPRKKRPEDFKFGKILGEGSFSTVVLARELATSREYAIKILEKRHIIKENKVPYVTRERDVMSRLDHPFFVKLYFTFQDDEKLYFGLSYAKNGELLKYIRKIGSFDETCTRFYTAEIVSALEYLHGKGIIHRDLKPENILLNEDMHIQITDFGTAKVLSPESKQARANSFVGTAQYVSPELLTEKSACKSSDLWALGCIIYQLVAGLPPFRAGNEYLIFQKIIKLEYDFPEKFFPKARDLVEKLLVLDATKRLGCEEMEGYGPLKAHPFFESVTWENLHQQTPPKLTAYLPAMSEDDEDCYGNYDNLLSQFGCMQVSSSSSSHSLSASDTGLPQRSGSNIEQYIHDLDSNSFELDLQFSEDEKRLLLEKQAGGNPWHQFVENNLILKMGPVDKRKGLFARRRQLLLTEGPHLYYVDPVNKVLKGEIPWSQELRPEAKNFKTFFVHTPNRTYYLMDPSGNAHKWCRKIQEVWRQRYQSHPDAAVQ
The note with it: at 0.1 µM.

Assay [2] has as its target cAMP-dependent protein kinase catalytic subunit alpha (Homo sapiens) (UniProt P17612). The following applies: at 0.1 µM.
Assay [3] has the same target. The note with it: at 1 µM.
For assay [4], the target named is Protein kinase C alpha type (Homo sapiens) (UniProt P17252). The note with it: at 0.1 µM.
The target is the same in assay [5]. The following applies: at 1 µM.
Assay [6] concerns the target Protein kinase C beta type (Homo sapiens) (UniProt P05771). The following applies: at 0.1 µM.
Assay [7] has the same target. The following applies: at 1 µM.
Assay [8] concerns the target Protein kinase C eta type (Homo sapiens) (UniProt P24723). The note with it: at 0.1 µM.
Assay [9] shares this target. The following applies: at 1 µM.
The target in assay [10] is Protein kinase C gamma type (Homo sapiens) (UniProt P05129). The note with it: at 0.1 µM.
Assay [11] shares this target. The note with it: at 1 µM.
For assay [12], the target named is T2, Protein kinase C iota type (Homo sapiens) (UniProt P41743).
T2 sequence (whole entry): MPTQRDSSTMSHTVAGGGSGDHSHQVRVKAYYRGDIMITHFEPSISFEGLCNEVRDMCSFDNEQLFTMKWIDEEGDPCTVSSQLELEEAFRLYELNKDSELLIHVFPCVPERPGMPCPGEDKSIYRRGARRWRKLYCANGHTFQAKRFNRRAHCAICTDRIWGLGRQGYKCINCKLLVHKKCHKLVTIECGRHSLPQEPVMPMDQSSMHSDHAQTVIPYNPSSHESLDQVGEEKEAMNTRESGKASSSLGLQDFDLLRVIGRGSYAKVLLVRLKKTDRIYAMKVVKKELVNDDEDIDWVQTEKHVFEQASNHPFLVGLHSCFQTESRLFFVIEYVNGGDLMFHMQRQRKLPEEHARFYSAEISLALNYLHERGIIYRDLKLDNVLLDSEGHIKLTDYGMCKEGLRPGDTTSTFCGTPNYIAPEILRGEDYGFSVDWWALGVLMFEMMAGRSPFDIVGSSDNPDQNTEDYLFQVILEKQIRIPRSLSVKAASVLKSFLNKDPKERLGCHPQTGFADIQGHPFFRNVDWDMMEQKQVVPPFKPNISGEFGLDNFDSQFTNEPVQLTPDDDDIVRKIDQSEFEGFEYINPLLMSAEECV
The note with it: at 0.1 µM.

The target of assay [13] is T2, Protein kinase C iota type (Homo sapiens). The following applies: at 1 µM.
In assay [14] the target is Protein kinase C theta type (Homo sapiens) (UniProt Q04759). The following applies: at 0.1 µM.
For assay [15] the target is unchanged. The note with it: at 1 µM.
The target in assay [16] is Protein kinase C beta type (Homo sapiens) (UniProt P05771). The following applies: at 0.1 µM. The source holds these as a separate data set.
For assay [17] the target is unchanged. The note with it: at 1 µM. The source holds these as a separate data set.
Assay [18] has as its target T3, Serine/threonine-protein kinase D1 (Homo sapiens) (UniProt Q15139).
T3 sequence (whole entry): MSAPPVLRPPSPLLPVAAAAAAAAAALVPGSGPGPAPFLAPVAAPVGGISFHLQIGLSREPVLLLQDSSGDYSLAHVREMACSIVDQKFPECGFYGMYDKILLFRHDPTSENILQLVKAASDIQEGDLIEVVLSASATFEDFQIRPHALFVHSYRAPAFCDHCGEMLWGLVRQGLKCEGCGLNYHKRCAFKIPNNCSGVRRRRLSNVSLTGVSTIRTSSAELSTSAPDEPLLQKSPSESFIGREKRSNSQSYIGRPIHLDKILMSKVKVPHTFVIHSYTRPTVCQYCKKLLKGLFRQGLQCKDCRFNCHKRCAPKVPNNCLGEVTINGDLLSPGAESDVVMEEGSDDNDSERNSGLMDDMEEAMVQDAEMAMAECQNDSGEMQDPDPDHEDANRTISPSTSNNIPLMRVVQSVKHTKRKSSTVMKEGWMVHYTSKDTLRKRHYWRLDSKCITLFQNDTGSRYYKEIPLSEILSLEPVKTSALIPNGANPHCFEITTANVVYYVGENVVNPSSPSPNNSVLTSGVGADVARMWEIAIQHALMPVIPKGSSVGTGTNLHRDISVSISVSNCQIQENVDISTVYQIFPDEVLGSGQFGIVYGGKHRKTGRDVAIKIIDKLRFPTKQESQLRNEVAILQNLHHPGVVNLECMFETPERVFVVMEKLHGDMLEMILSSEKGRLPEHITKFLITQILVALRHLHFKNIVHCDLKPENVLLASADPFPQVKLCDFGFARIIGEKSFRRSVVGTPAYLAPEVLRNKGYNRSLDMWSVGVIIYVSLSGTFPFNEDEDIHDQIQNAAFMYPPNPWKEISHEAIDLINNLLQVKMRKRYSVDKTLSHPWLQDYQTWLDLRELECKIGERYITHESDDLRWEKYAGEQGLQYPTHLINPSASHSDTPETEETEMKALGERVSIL
The note with it: at 0.1 µM.

Assay [19] has as its target T3, Serine/threonine-protein kinase D1 (Homo sapiens). The note with it: at 1 µM.
Assay [20] addresses T4, Serine/threonine-protein kinase D2 (Homo sapiens) (UniProt Q9BZL6).
T4 sequence (whole entry): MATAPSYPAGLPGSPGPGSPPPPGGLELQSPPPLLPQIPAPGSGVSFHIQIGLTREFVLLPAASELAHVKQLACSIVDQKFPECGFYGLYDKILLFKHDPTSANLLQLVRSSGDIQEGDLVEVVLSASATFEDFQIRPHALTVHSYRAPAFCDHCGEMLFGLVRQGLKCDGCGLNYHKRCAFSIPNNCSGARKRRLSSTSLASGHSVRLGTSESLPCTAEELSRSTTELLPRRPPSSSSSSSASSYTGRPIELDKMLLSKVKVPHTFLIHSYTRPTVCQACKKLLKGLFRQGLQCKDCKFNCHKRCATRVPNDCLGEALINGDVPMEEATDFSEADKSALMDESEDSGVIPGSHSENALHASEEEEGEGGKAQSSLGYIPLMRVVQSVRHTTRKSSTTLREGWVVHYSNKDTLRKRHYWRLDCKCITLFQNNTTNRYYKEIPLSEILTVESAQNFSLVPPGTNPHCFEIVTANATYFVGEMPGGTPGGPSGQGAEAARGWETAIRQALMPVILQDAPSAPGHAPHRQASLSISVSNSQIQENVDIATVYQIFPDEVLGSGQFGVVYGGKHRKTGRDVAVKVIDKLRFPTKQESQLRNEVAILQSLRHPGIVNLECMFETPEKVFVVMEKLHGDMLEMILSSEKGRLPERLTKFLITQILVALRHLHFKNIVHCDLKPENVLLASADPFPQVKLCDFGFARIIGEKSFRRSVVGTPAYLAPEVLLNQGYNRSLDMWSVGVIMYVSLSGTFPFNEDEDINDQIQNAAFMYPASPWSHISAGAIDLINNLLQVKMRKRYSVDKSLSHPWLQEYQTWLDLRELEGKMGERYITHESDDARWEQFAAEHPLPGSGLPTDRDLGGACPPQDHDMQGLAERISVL
The note with it: at 0.1 µM.

Sequence of Protein kinase C beta type (Homo sapiens) (P05771 2-671 limits assumed): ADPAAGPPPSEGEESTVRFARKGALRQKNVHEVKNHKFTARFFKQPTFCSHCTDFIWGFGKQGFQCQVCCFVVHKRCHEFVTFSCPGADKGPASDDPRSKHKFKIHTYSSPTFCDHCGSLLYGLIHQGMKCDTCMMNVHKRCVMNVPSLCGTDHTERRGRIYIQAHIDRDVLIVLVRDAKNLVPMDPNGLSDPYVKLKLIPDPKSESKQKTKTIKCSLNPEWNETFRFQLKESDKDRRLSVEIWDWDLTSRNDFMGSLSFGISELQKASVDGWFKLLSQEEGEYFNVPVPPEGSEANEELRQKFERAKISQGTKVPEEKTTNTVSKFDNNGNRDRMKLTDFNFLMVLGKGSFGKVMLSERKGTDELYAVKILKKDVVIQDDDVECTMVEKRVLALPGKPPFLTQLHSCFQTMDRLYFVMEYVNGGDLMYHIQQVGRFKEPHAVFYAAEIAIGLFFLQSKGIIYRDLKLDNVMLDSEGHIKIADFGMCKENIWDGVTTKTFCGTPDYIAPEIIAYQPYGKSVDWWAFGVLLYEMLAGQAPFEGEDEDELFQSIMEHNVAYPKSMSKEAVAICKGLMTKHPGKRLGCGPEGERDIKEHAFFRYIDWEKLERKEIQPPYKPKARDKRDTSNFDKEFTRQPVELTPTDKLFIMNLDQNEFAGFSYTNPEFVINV
Sequence of Protein kinase C eta type (Homo sapiens) (P24723 whole entry): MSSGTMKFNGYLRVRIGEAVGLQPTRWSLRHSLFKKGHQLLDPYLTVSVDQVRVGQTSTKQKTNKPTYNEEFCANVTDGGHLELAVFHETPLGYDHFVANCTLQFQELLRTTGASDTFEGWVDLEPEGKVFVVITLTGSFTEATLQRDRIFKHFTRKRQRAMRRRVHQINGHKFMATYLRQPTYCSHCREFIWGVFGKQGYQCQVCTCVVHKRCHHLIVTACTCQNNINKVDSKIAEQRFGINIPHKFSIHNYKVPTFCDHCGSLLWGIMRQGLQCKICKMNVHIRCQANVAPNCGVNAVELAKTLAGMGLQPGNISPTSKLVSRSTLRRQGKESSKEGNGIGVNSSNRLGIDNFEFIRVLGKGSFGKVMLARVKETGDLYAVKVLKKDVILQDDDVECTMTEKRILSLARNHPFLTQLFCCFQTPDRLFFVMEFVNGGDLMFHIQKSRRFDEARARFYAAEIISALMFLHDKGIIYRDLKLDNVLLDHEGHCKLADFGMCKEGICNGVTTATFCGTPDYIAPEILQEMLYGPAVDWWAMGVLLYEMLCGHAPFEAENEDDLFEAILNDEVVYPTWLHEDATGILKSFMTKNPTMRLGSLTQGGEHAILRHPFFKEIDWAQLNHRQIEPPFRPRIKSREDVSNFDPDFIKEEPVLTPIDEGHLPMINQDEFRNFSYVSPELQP
Sequence of Protein kinase C theta type (Homo sapiens) (Q04759 whole entry, looked up): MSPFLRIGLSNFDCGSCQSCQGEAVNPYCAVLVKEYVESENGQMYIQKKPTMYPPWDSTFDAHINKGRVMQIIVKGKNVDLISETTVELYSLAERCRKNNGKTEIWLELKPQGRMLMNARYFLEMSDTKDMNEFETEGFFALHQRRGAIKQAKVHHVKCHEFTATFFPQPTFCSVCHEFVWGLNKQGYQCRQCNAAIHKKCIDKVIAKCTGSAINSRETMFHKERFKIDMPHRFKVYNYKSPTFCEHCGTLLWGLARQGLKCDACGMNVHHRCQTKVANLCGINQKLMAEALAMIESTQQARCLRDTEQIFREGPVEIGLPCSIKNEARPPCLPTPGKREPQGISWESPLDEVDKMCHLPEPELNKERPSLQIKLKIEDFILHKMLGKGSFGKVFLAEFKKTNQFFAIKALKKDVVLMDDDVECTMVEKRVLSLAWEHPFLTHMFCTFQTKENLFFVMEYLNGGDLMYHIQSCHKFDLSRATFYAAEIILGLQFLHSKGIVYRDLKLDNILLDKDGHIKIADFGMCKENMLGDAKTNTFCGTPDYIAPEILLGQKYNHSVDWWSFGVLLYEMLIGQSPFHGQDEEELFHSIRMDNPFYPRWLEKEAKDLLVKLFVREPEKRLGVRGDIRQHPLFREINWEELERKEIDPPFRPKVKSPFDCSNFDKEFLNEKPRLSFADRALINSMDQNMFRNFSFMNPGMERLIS

Turning to `COc1cc2ncn(-c3cc(O[C@H](C)c4ccccc4Cl)c(C(N)=O)s3)c2cc1OC`, the inhibition was 2.16% in assay [1]; 2.29% in assay [2]; 1.54% in assay [3]; -0.04% in assay [4]; 0.09% in assay [5]; 3.14% in [6]. For the same compound, the inhibition in assay [7] came out at 5.95%; in assay [8], 4.41%; in [9], 4.05%; in [10], 3.01%; in assay [11], 4.01%; in assay [12] it was 2.97%. In addition, the inhibition in assay [13] is 0.22%; in assay [14], 3.41%; in assay [15], 4.9%; in assay [16], 2.75%; in [17], 3.52%; in [18], 1.04%. The inhibition in assay [19] is 3.84%; in [20], 2.69%.
For `CS(=O)(=O)Nc1ccc(N/C=C2\C(=O)Nc3ccccc32)cc1`, the inhibition in assay [1] is 2.23%; in assay [2], -2%; in assay [3] it was 0.29%; in assay [4], -0.53%; in [5], 0.61%; in [6], -0.94%. Further, the inhibition in assay [7] was -1.13%; in assay [8] it was -0.7%; in [9] it was -4.5%; in [10] it was -3.28%; in assay [11] it was 0.03%; in assay [12] it was -1.38%. The inhibition is -0.98% in assay [13]; -1.09% in assay [14]; -0.74% in assay [15]; -1.02% in assay [16]; -0.85% in assay [17]; -2.24% in assay [18]. Also, the inhibition in assay [19] was 3.18%; in assay [20], -0.04%.
In the case of `Fc1cccc(COc2ccc(Nc3ncnc4sc(-c5cccs5)cc34)cc2Cl)c1`, the inhibition was -0.7% in assay [1]; 1.34% in assay [2]; 1.04% in assay [3]; -0.17% in [4]; 0.09% in assay [5]; -0.52% in assay [6]. Besides, the inhibition in [7] is -0.08%; in [8], 1.43%; in [9] it was 1.98%; in assay [10] it was -0.34%; in assay [11], 2.13%; in assay [12], 0.71%. In addition, the inhibition in [13] was 1.19%; in [14] it was 0.32%; in [15], 0.01%; in assay [16] it was -0.19%; in assay [17], 0.44%; in assay [18], 0.09%. Moreover, the inhibition in assay [19] is 0.23%; in [20], -1.32%.
As for `O=C(Nc1n[nH]c2nc(-c3ccco3)c(Br)cc12)C1CC1`, the inhibition in assay [1] amounted to 2%; in [2] it was 1.31%; in assay [3] it was 2.05%; in assay [4] it was 0.29%; in assay [5], 0.28%; in assay [6], 1.29%. Also, the inhibition in assay [7] was -0.77%; in [8], 3.62%; in assay [9], 2.72%; in assay [10] it was 0.45%; in [11], 3.32%; in assay [12], 0.86%. Also, the inhibition is 2.37% in [13]; 1.29% in assay [14]; 0.79% in assay [15]; 0.69% in [16]; 1.19% in assay [17]; 2.8% in [18]. The inhibition in assay [19] was found to be 5.78%; in assay [20], 3%.
Regarding `Cc1nn(C)c2cc(N(C)c3ccnc(Nc4cccc(S(N)(=O)=O)c4)n3)ccc12`, the inhibition in assay [1] was 1.33%; in assay [2], 2.03%; in assay [3], 6.18%; in assay [4], 1%; in [5] it was 6.39%; in assay [6], 1.44%. The inhibition in [7] came to 6%; in assay [8], 4.55%; in [9] it was 2.34%; in assay [10] it was 4.1%; in [11], 10.3%; in assay [12] it was 2.3%. Moreover, the inhibition in [13] was determined as 3.87%; in assay [14] it was 1.21%; in assay [15] it was 2.49%; in assay [16], 2.72%; in assay [17] it was 6.99%; in [18], 2.29%. Besides, the inhibition in assay [19] is 4.44%; in assay [20] it was 3.66%.
Turning to `NCc1ccc(-c2nc(-c3ccc(Cl)c(O)c3)c(-c3ccncc3)[nH]2)cc1`, the inhibition in assay [1] was determined as 2.25%; in [2], 1.31%; in assay [3], 3.95%; in [4], 0.75%; in assay [5], 2.46%; in [6], 5.37%. In addition, the inhibition in assay [7] is 27.9%; in assay [8], 1.93%; in [9], 3.81%; in assay [10], 0.36%; in assay [11], 0.42%; in assay [12], -0.2%. Further, the inhibition in assay [13] is -0.02%; in assay [14], -0.02%; in assay [15], -0.18%; in assay [16] it was 0.76%; in assay [17], 10.8%; in assay [18] it was 0.78%. The inhibition was 2.64% in assay [19] and 1.57% in [20].
